Among all 300,000 compounds or so, about 37,000 (12%) were called active. This is one part of a sample in which actives are shown more often than they occur. Cut-off read from the data, not from the text of the source: active = max response mostly above about 13% (no sharp cut-off); inactive = mostly below about 14%.
Assay: Cycloheximide Counterscreen for Small Molecule Inhibitors of Shiga Toxin; note: read at 38.3 µM for the half of the compounds with a filed dose; 0% is about no effect
Details: cell reporter, cycloheximide protein synthesis inhibition counterscreen; active compounds read high

**Q.** Which max response does the source give for `Cc1ccc(NC(=O)COc2ccc(/C=C3/NC(=O)NC3=O)cc2)cc1` here?
**A.** -1.82% (inactive)

**Q.** For `COc1ccc(NC(=O)CC(NC(C)c2ccccc2)C(=O)O)cc1` (configuration not stated), which max response is on record?
**A.** -3.91% (inactive)

**Q.** With `COc1ccc(C(=O)C[n+]2ccc(C)cc2)cc1` as the compound, how does the max response read?
**A.** 0.721% (inactive)

**Q.** With `Cc1ccc(C(=O)N/C(=C\c2cccs2)C(=O)NCCc2ccccn2)cc1C` as the compound, how does the max response read?
**A.** 31.4% (active)

**Q.** For `Cc1ccc(NS(=O)(=O)c2ccc3c(c2)n(C)c(=O)c(=O)n3C)c(C)c1`, which max response is on record?
**A.** 1.12% (inactive)

**Q.** For `NC(=S)Nc1c(Cl)cccc1Cl`, which max response is on record?
**A.** 4.66% (inactive)

**Q.** With `O=Cc1c(NCCc2cccc(F)c2)c2ccccc2[nH]c1=O` as the compound, how does the max response read?
**A.** 0.988% (inactive)

**Q.** With `Cc1ccccc1C(CC(=O)c1cccs1)C(C#N)C#N` (configuration not stated) as the compound, how does the max response read?
**A.** 58.6% (active)

**Q.** With `O=C(NCCSCc1ccccc1)c1ccc(Cl)c(S(=O)(=O)N2CCOCC2)c1` as the compound, how does the max response read?
**A.** -2.82% (inactive)

**Q.** Which max response does the source give for `COCCCNC(=O)Cn1cc(C(=O)C2CC2)c2ccccc21` here?
**A.** -2.09% (inactive)

**Q.** For `Cc1ccccc1NC(=O)NCc1ccco1`, which max response is on record?
**A.** 9.11% (inactive)

**Q.** Which max response does the source give for `COC(=O)CN1C(=O)C(C)(C)Oc2ccc(C(=O)Nc3cccc(OC)c3)cc21` here?
**A.** -5.75% (inactive)

**Q.** Which max response does the source give for `O=S(=O)(Cc1noc(-c2ccc(OC(F)(F)F)cc2)n1)c1ccc(F)cc1` here?
**A.** 22.3% (active)

**Q.** With `CCCCSc1nnc2c(n1)OC=Nc1ccccc1-2` as the compound, how does the max response read?
**A.** 12.2% (inactive)

**Q.** For `CC(=O)C1C(c2ccc(Cl)cc2)NC(=O)NC1(O)C(F)(F)F` (configuration not stated), which max response is on record?
**A.** -2.92% (inactive)

**Q.** For `COc1ccc(-c2cc(C(=O)N3CCN(c4ccc(F)cc4)CC3)no2)cc1`, which max response is on record?
**A.** -1.58% (inactive)

**Q.** Which max response does the source give for `CCOCCCn1c(SCC(=O)Nc2cc(OC)ccc2OC)nc2ccccc2c1=O` here?
**A.** -2.84% (inactive)

**Q.** With `CCCCCn1c(=O)[nH]c2cc(C(=O)NCCCN3CCCCC3C)ccc2c1=O` (configuration not stated) as the compound, how does the max response read?
**A.** -2.4% (inactive)

**Q.** For `CC(=O)Nc1cccc(-c2csc(Nc3cccc(C)n3)n2)c1`, which max response is on record?
**A.** 50.7% (active)

**Q.** With `Cc1ccc(S(=O)(=O)Nc2nc3ccccc3s2)cc1[N+](=O)[O-]` as the compound, how does the max response read?
**A.** -1.91% (inactive)

**Q.** With `CCC(C)C(=O)Nc1ccccc1N1CCN(c2ccc(F)cc2)CC1` (configuration not stated) as the compound, how does the max response read?
**A.** 5.61% (inactive)

**Q.** Which max response does the source give for `O=C(Nc1ccc(F)cc1)N1CCN(c2ccc(F)cc2)CC1` here?
**A.** 1.7% (inactive)

**Q.** Which max response does the source give for `O=C(CNC(=O)c1ccc(-c2ccccc2)cc1)OCc1ccc(Cl)cc1` here?
**A.** -0.931% (inactive)

**Q.** Which max response does the source give for `CC1=C(C(N)=O)C(c2ccc(F)cc2)n2nc(CCCO)nc2N1` (configuration not stated) here?
**A.** 5.22% (inactive)

**Q.** With `COCCn1c(SCC(=O)Nc2nc(C)cs2)nnc1C(C)C` as the compound, how does the max response read?
**A.** -4.2% (inactive)

**Q.** Which max response does the source give for `CCOCCCNC(=O)C(NC(=O)CNC(=O)c1ccccc1)c1ccc(OC)cc1` (configuration not stated) here?
**A.** -3.78% (inactive)

**Q.** Which max response does the source give for `Cc1ccc(C(CNC(=O)Nc2cccc(C)c2)N2CCN(C)CC2)cc1` (configuration not stated) here?
**A.** -4.7% (inactive)

**Q.** Which max response does the source give for `CCOC(=O)c1sc(-c2cccc([N+](=O)[O-])c2)cc1N` here?
**A.** 19% (active)

**Q.** For `CCC1=Nc2cc(C(=O)NCCCN3CCOCC3)ccc2Sc2ccc(Br)cc21`, which max response is on record?
**A.** -2.78% (inactive)

**Q.** Which max response does the source give for `CC1Sc2ccc(S(=O)(=O)CCC(=O)NCc3ccccc3Cl)cc2NC1=O` (configuration not stated) here?
**A.** -2.98% (inactive)

**Q.** Which max response does the source give for `c1ccc(CN2CCC(N=C3NN=C(c4ccc5c(c4)OCCO5)CS3)CC2)cc1` here?
**A.** 32.2% (active)

**Q.** With `Cc1ccc2c(N)c(C(=O)c3ccccc3)sc2n1` as the compound, how does the max response read?
**A.** 29% (active)

— PubChem BioAssay AID2314 (National Center for Advancing Translational Sciences (NCATS), 2010)
